# Results from article PMC7862700, “An all-to-all approach to the identification of sequence-specific readers for epigenetic DNA modifications on cytosine”.
# Tests used:
# Assay in all cases: DAPPL (digital affinity profiling via proximity ligation, sequencing); 10 mM Tris-HCl pH 7.5, 50 mM NaCl, 1 mM DTT, 4% glycerol, room temperature, 30 min; GST-TFs on glutathione beads, 16-mer random dsDNA library, 0.1% formaldehyde crosslink after washing; high values mean tight binding
# [1] = target: T1, FEV (Homo sapiens, UniProt Q99581 1-238); conditions: protein: recombinant; tags: N-terminal GST; dsDNA, one strand shown
# T1 sequence: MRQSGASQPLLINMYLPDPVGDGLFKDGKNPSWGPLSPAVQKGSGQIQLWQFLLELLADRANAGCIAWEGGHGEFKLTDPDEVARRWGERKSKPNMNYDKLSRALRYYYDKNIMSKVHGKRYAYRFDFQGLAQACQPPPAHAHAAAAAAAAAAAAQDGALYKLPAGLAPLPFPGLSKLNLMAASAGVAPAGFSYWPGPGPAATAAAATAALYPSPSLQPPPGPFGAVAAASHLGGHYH
# Method in brief: (§1)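 Binding signal is defined as a hexamer's read frequency for one factor over its frequency for the tag-only sample. To obtain reads, GST-fused human transcription factors were expressed in yeast, captured on glutathione beads, barcoded with DNA and pooled with that sample. Pools met 200 nmole of a 16-mer random double-stranded DNA library in Tris/NaCl/DTT/glycerol buffer for 30 min at room temperature before washing, 0.1% formaldehyde crosslinking, proximity ligation (BsaI/T4 ligase, 1 h, 37 °C), PCR and Illumina NextSeq500 sequencing.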
# [2] = target: ETV5 (Homo sapiens, UniProt P41161 1-510); conditions: protein: recombinant; tags: N-terminal GST; dsDNA, one strand shown
# Chain of ETV5 (P41161 whole entry): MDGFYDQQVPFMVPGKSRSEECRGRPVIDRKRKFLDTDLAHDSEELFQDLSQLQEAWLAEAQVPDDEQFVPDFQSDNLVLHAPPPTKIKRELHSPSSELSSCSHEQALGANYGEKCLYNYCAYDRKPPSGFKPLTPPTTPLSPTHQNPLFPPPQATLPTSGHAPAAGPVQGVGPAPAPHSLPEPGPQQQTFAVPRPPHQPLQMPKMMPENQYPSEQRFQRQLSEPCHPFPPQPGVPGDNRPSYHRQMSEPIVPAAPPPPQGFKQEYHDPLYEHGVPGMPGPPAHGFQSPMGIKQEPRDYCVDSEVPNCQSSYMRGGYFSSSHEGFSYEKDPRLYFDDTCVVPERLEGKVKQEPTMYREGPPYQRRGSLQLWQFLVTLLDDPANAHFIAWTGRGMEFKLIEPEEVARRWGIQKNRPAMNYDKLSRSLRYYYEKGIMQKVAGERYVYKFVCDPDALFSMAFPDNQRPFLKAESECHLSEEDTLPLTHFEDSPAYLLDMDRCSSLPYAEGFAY
# Method in brief: as §1
# [3] = target: HSF1 (Homo sapiens, UniProt Q00613 1-529); conditions: protein: recombinant; tags: N-terminal GST; chain copies: 3; dsDNA, one strand shown
# Chain of HSF1 (Q00613 whole entry): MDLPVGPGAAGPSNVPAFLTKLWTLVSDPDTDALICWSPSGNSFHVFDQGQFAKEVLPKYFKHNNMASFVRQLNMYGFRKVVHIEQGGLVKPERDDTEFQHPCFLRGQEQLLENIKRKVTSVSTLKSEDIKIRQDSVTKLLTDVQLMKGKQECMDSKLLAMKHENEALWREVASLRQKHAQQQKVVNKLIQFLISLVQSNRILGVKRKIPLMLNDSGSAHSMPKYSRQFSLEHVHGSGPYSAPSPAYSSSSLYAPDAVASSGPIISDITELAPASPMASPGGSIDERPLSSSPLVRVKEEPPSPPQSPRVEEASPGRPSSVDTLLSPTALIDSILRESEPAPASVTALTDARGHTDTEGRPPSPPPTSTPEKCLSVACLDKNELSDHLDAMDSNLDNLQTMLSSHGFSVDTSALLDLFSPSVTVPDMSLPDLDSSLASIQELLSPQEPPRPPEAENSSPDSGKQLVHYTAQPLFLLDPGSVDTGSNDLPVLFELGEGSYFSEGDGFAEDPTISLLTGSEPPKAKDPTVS
# Method in brief: as §1
# [4] = target: T2, SPIC (Homo sapiens, UniProt Q8N5J4 1-248); conditions: protein: recombinant; tags: N-terminal GST; dsDNA, one strand shown
# T2 sequence: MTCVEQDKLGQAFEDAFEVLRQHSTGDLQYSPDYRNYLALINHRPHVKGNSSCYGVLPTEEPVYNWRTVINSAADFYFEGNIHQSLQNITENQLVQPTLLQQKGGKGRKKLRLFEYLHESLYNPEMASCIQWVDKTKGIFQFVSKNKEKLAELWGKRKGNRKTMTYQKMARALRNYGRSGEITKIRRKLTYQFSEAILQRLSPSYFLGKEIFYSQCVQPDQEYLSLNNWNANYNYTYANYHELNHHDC
# Method in brief: as §1
# [5] = target: ELF4 (Homo sapiens, UniProt Q99607 1-663); conditions: protein: recombinant; tags: N-terminal GST; dsDNA, one strand shown
# Chain of ELF4 (Q99607 whole entry): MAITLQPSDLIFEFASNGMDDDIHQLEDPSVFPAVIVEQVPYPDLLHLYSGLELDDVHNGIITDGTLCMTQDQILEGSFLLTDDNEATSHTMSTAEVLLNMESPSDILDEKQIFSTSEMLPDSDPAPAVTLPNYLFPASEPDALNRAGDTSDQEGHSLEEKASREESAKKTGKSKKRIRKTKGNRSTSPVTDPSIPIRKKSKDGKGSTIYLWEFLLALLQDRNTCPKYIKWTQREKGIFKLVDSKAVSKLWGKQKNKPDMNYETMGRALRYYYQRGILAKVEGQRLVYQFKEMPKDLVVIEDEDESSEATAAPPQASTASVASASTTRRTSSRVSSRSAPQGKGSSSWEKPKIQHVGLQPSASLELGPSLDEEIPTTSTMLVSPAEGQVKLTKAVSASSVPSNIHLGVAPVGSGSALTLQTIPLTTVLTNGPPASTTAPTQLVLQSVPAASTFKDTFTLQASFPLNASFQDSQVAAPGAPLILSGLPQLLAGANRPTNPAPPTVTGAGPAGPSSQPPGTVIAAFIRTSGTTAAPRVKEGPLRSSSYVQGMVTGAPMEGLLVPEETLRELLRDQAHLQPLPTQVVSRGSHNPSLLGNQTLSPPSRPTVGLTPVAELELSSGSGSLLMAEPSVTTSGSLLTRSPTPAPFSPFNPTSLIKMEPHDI
# Method in brief: as §1
# [6] = target: T3, ELK4 (Homo sapiens, UniProt P28324-2 1-405); conditions: protein: recombinant; tags: N-terminal GST; dsDNA, one strand shown
# T3 sequence: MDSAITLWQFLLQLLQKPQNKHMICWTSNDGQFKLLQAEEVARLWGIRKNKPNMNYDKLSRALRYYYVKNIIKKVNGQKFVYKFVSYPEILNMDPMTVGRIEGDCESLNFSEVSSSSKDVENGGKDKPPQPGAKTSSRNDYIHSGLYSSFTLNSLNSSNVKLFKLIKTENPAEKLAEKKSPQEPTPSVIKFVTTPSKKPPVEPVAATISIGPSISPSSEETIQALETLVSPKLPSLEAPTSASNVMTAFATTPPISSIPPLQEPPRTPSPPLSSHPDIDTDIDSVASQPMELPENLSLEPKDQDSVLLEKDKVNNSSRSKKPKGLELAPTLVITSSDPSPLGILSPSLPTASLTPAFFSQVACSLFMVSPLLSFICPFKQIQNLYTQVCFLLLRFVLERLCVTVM
# Method in brief: as §1
# [7] = target: T4, ETV2 (Homo sapiens, UniProt O00321 1-342); conditions: protein: recombinant; tags: N-terminal GST; dsDNA, one strand shown
# T4 sequence: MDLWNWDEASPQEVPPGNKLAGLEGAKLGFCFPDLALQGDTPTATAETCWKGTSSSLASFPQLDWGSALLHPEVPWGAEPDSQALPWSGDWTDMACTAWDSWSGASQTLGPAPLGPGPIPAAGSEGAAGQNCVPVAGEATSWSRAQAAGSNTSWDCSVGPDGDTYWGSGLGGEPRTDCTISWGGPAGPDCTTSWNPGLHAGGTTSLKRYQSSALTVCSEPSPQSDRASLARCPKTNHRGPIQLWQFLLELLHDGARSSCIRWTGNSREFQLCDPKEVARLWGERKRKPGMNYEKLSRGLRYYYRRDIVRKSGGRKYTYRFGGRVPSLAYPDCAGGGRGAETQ
# Method in brief: as §1
# [8] = target: T5, ELF3 (Homo sapiens, UniProt P78545 1-371); conditions: protein: recombinant; tags: N-terminal GST; dsDNA, one strand shown
# T5 sequence: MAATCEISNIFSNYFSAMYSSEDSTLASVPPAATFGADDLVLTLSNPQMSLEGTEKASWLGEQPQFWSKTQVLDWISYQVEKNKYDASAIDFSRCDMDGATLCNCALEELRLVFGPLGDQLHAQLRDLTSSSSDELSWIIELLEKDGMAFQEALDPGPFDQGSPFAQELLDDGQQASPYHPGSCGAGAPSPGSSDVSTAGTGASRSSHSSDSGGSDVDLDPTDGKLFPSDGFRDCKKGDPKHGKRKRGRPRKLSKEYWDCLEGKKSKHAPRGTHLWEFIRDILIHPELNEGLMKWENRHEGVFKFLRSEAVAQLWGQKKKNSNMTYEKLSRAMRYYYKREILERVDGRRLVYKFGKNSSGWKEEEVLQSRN
# Method in brief: as §1
# [9] = target: CRX (Homo sapiens, UniProt O43186 1-299); conditions: protein: recombinant; tags: N-terminal GST; dsDNA, one strand shown
# Chain of CRX (O43186 whole entry): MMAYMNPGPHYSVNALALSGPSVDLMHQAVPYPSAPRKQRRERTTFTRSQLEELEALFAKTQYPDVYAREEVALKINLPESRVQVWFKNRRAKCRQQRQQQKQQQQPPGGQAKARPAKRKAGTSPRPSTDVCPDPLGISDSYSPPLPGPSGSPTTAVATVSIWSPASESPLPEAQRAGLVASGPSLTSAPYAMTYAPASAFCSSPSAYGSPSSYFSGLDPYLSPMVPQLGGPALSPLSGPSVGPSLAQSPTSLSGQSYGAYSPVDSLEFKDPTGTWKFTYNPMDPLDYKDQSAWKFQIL
# Method in brief: as §1
# [10] = target: ETV1 (Homo sapiens, UniProt P50549 1-477); conditions: protein: recombinant; tags: N-terminal GST; dsDNA, one strand shown
# Chain of ETV1 (P50549 whole entry): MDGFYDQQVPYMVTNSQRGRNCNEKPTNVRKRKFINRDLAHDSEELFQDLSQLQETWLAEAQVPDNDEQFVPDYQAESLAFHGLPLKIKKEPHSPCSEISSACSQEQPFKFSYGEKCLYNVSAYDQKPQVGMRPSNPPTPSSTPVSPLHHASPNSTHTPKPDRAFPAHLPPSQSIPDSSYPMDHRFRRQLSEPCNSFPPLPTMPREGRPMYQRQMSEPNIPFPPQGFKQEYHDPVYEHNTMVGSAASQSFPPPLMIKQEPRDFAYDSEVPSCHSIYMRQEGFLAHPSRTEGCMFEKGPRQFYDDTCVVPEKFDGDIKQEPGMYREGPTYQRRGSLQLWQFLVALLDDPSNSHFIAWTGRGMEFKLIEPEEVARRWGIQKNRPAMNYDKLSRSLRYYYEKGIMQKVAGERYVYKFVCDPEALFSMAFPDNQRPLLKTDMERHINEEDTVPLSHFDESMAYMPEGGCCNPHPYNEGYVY
# Method in brief: as §1
# [11] = target: T6, ERF (Homo sapiens, UniProt P50548 1-548); conditions: protein: recombinant; tags: N-terminal GST; dsDNA, one strand shown
# T6 sequence: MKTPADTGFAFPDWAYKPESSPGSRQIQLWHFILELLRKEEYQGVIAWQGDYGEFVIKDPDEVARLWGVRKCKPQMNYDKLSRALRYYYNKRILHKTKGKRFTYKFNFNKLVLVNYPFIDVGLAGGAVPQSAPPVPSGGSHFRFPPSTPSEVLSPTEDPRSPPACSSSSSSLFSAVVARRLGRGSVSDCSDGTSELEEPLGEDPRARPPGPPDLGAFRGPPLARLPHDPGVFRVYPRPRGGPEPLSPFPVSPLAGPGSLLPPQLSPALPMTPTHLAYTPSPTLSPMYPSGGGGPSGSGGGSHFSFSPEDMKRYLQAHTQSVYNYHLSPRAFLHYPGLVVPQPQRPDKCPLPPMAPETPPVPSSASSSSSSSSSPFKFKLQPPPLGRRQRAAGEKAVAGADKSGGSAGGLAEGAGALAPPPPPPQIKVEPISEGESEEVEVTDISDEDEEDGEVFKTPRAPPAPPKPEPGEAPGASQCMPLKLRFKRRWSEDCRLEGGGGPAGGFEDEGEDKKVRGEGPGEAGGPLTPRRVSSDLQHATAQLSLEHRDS
# Method in brief: as §1
# [12] = target: T7, ETV3L (Homo sapiens, UniProt Q6ZN32 1-361); conditions: protein: recombinant; tags: N-terminal GST; dsDNA, one strand shown
# T7 sequence: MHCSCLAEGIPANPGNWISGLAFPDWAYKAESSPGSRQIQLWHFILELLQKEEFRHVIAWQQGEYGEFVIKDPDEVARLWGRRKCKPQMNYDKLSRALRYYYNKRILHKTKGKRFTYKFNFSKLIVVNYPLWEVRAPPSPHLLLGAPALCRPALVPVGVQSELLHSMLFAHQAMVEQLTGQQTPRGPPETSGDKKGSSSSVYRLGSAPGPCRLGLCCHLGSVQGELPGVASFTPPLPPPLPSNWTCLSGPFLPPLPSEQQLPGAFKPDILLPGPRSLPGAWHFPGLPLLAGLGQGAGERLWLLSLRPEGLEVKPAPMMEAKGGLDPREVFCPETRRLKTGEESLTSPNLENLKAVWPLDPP
# Method in brief: as §1
# [13] = target: T8, ETS2 (Homo sapiens, UniProt P15036 1-469); conditions: protein: recombinant; tags: N-terminal GST; dsDNA, one strand shown
# T8 sequence: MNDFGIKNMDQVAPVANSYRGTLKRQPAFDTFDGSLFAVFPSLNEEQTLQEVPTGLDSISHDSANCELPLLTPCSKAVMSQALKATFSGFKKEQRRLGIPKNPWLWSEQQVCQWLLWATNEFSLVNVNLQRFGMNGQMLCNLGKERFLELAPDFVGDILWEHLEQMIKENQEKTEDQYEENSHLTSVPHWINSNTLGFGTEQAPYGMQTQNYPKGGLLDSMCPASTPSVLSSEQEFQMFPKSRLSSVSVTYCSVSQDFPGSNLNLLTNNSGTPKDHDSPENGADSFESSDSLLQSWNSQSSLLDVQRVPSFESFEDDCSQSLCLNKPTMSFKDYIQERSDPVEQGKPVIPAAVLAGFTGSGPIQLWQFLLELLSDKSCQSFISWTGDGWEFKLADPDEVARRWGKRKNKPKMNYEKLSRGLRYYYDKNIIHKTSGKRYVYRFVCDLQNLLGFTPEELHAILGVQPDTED
# Method in brief: as §1
# [14] = target: T9, SPDEF (Homo sapiens, UniProt O95238 1-335); conditions: protein: recombinant; tags: N-terminal GST; dsDNA, one strand shown
# T9 sequence: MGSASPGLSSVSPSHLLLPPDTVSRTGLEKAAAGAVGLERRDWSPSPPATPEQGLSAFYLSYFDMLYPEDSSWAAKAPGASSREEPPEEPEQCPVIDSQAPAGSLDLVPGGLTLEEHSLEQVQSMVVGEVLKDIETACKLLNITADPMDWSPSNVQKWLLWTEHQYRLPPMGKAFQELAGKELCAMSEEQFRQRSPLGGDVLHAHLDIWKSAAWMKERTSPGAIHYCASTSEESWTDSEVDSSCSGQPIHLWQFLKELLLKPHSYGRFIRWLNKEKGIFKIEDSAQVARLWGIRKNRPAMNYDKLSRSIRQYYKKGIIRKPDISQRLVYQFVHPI
# Method in brief: as §1
# [15] = target: T10, ETV7 (Homo sapiens, UniProt Q9Y603 1-341); conditions: protein: recombinant; tags: N-terminal GST; dsDNA, one strand shown
# T10 sequence: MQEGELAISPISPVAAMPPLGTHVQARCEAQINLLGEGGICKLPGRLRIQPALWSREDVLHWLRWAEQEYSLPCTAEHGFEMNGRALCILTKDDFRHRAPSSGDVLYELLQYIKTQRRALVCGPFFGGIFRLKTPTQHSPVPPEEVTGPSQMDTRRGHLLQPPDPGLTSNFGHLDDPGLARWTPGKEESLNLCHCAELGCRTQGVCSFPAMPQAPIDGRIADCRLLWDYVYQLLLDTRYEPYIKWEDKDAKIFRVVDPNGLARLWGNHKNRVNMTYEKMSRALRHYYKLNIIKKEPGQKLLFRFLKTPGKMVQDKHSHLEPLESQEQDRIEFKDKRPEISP
# Method in brief: as §1
# [16] = target: T11, ELF5 (Homo sapiens, UniProt Q9UKW6-2 1-255); conditions: protein: recombinant; tags: N-terminal GST; dsDNA, one strand shown
# T11 sequence: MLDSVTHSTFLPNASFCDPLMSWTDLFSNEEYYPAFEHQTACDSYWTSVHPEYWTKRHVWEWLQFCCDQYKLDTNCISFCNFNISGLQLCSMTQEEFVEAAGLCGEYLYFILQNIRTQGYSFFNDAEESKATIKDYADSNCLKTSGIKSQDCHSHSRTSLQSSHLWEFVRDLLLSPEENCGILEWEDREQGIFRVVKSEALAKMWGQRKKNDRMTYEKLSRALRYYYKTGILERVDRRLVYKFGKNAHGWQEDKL
# Method in brief: as §1
# [17] = target: T12, ETV3 (Homo sapiens, UniProt P41162-2 1-143); conditions: protein: recombinant; tags: N-terminal GST; dsDNA, one strand shown
# T12 sequence: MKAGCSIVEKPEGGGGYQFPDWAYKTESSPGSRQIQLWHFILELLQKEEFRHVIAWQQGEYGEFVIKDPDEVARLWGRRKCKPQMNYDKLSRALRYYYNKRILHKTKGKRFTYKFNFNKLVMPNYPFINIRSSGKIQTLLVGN
# Method in brief: as §1
# [18] = target: ETV6 (Homo sapiens, UniProt P41212 1-452); conditions: protein: recombinant; tags: N-terminal GST; dsDNA, one strand shown
# Chain of ETV6 (P41212 whole entry): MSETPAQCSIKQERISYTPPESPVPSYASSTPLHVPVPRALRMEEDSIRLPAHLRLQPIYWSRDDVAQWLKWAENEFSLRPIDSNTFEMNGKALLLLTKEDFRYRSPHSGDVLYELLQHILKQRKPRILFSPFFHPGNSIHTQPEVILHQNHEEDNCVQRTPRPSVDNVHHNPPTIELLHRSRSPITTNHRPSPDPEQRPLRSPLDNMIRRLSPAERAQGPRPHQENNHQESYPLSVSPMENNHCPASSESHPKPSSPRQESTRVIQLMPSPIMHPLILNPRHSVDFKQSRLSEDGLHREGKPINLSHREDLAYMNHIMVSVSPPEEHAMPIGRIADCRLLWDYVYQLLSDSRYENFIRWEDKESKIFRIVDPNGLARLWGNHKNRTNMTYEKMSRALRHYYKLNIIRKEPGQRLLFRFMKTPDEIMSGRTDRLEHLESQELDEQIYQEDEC
# Method in brief: as §1
sequence,measurement,setting,value
TAAGCT,binding signal,[1],"1.08 fold enrichment (6-mer frequency, TF over GST control)"
same,binding signal,[2],"1.16 fold enrichment (6-mer frequency, TF over GST control)"
same,binding signal,[3],"1.91 fold enrichment (6-mer frequency, TF over GST control)"
same,binding signal,[4],"1.24 fold enrichment (6-mer frequency, TF over GST control)"
same,binding signal,[5],"1.18 fold enrichment (6-mer frequency, TF over GST control)"
same,binding signal,[6],"1.21 fold enrichment (6-mer frequency, TF over GST control)"
same,binding signal,[7],"1.19 fold enrichment (6-mer frequency, TF over GST control)"
same,binding signal,[8],"1.32 fold enrichment (6-mer frequency, TF over GST control)"
same,binding signal,[9],"3.23 fold enrichment (6-mer frequency, TF over GST control)"
same,binding signal,[10],"1.23 fold enrichment (6-mer frequency, TF over GST control)"
same,binding signal,[11],"1.39 fold enrichment (6-mer frequency, TF over GST control)"
same,binding signal,[12],"1.25 fold enrichment (6-mer frequency, TF over GST control)"
same,binding signal,[13],"1.13 fold enrichment (6-mer frequency, TF over GST control)"
same,binding signal,[14],"1.11 fold enrichment (6-mer frequency, TF over GST control)"
same,binding signal,[15],"1.3 fold enrichment (6-mer frequency, TF over GST control)"
same,binding signal,[16],"1.04 fold enrichment (6-mer frequency, TF over GST control)"
same,binding signal,[17],"1.2 fold enrichment (6-mer frequency, TF over GST control)"
same,binding signal,[18],"1.15 fold enrichment (6-mer frequency, TF over GST control)"
